CYP2C19 inhib: human CYP2C19 inhibition; AID 778; P33261; hit rate 21% among 96,000; CYP2C19 Supersomes, luciferin-H EGE luminescence, 30 min; inhibition, % at 5 µM;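 active = CYP2C19 inhibition above a set limit at 5 µM in the primary screen, cut at about 50% in these data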;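 also: plate controls were negative control wells for no effect and 2.5 mM tranylcypromine positive control for full effect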
Target sequence (P33261 whole entry, looked up): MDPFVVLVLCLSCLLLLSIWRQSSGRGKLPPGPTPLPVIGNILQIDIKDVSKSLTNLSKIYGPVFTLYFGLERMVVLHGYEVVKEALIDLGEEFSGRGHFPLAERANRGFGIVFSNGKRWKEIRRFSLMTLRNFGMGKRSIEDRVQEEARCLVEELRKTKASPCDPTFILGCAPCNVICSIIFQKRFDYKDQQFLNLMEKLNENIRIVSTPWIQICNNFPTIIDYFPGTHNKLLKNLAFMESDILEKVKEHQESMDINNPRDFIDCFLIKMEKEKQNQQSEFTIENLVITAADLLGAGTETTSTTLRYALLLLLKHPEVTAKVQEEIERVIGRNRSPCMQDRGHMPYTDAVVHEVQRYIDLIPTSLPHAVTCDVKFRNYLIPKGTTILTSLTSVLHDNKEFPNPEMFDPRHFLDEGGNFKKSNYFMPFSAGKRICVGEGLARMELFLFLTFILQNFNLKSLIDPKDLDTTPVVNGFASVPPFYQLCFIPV
CYP2C9 act: CYP2C9 (human) activation; P11712; hit rate 1.4% among 96,000; recombinant CYP2C9, luciferin-H conversion, luminescence; active compounds read high; factor 1 = untreated enzyme, 0 = blocked; AID 1024; activation factor at 5 µM;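 active = activation factor of 2 or more for CYP2C9 at a 5 µM dose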;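 also: 0 = sulfaphenazole-blocked wells and 1 = vehicle-only wells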
MRP1 act: activates MRP-1; H69AR cells + doxorubicin, viability rescue, CellTiter-Glo; viability increase, % at 10 µM; hit rate 0.61% among 140,000; AID 799;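 active = viability gain under doxorubicin at or above a set limit, the compound median plus 3 SD, cut at about 4.7% in these data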;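 also: MRP-1 overexpressing cells given doxorubicin 25 µM after compound pretreatment; 18-22 h compound pretreatment then 72 h with doxorubicin before readout; 0% = doxorubicin-only wells and 100% = vehicle-treated cells without doxorubicin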
CYP2C9 inhib: blocks human cytochrome P450 2C9 | P11712 | CYP2C9 Supersomes, luciferin-H conversion, luminescence | inhibition, % at 5 µM | hit rate 20% among 96,000;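 active = blocking of liver enzyme CYP2C9 beyond about 50% at 5 µM, limit read from the data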
MRP resist rev: compounds reversing MRP-mediated drug resistance; H69AR cells + 2 uM doxorubicin, CellTiter-Glo, 72 h; differential viability (reversal), % at 10 µM; hit rate 0.04% among 85,000; AID 602;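 active = viability drop by adding the cancer drug above about 55%, with treated viability meeting a 40% cutoff, limit read from the data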;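 also: viability without doxorubicin minus viability with 2 µM doxorubicin for each compound; larger differential means the compound sensitizes cells more to doxorubicin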
CYP2C19 act: activators of human cytochrome P450 2C19; P33261; activation factor at 5 µM; 96,000 tested, under 10 active; recombinant CYP2C19, luciferin-H EGE luminescence; active compounds read high; 0 = fully inhibited enzyme, 1 = untreated enzyme;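 active = activation factor of at least 2 at 5 µM in the primary screen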;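 also: 0 = wells with 2.5 mM tranylcypromine and 1 = vehicle-only wells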
* = called active by the depositor; x = no result shown. The list is not random: actives were taken first. Their share in the collection is about 21%.

SMILES	CYP2C19 inhib	CYP2C9 act	MRP1 act	CYP2C9 inhib	MRP resist rev	CYP2C19 act
O=C(O)c1[nH]nc2c1COc1ccccc1-2	-21	1.1	-3	-14	17	1.2
Cc1sc(NC(=O)c2ccco2)nc1-c1ccccc1	55*	0.2	-4	81*	-18	0.4
CCOC(=O)N1CCC(NC(=O)CC(NS(=O)(=O)c2ccc(Cl)cc2)c2ccco2)CC1 (stereo not drawn)	60*	0.5	-2	54*	-2	0.4
CC1=C(C(=O)OC2CCCCC2)C(c2ccc(C)o2)C2=C(CCCC2=O)N1 (stereo not drawn)	42	0.4	-3	60*	-5	0.6
COc1ccc(NC(=O)CSc2nnc(-c3ccccc3C)n2N)cc1OC	-3	0.8	-1	20	7	1
CCC(C)(C)NC(=O)C(OC(=O)c1ccco1)c1ccccc1OC (stereo not drawn)	64*	0.6	2	38	7	0.4
CCOc1ccc(S(=O)(=O)N2CCCCCC2)cc1	92*	1	-1	5	5	0.1
O=[N+]([O-])c1ccc(CSc2nnc(-c3cnccn3)o2)cc1	90*	0.7	-3	31	x	0.1
O=C(NCCCN1CCN(c2ccccc2F)CC1)C1CCCN(S(=O)(=O)c2cnc[nH]2)C1 (stereo not drawn)	20	0.7	2	34	-17	0.8
CCOC(=O)N1CCN(C(=O)Cn2ncn3nc(-c4cccs4)cc3c2=O)CC1	-4	1.1	-2	-14	-24	1
Cc1cc(S(=O)(=O)NCC(C)C)ccc1OCC(=O)N1CCOCC1	-13	1.1	0	-13	7	1.1
O=C(c1ccc(S(=O)(=O)c2ccccc2Cl)c([N+](=O)[O-])c1)N1CCN(Cc2ccccc2)CC1	x	x	-5	x	x	x
O=S(=O)(Nc1ccccc1Cl)c1ccc(F)cc1	89*	0.5	-1	51*	1	0.1
COc1c(Cl)cc(C(=O)Nc2ccccc2-c2ccccc2)cc1Cl	32	0.6	-1	43	x	0.7
CC(=O)N1CCC2(CC1)C(C#N)=C(N)Oc1n[nH]c(CSc3ccc(C)cc3)c12	41	0.5	-1	53*	6	0.6
Cc1ccccc1S(=O)(=O)Oc1ccccc1C(=O)Oc1ccccc1	42	0.5	-4	50*	x	0.6
C/C(N)=C(/C#N)C(=O)CSc1nnc(Nc2c(C)cccc2C)s1	72*	0.3	-2	69*	17	0.3
Cc1nc(NC(=O)/C=C/c2ccccc2)n[nH]1	x	x	-5	x	x	x
C/C=C(\C)CN1CCN(c2ccccc2F)CC1	73*	0.8	-3	23	-7	0.3
Cc1nn(-c2ccccc2)c2sc(C(=O)OCC(=O)N3CCCCC3)cc12	-2	1	x	-5	9	1
N/C(=N/O)C(c1ccccc1)c1ccccc1	x	x	-2	x	x	x
CCC1Oc2ccc(C)cc2N(CC(=O)NCC2COc3ccccc3O2)C1=O (stereo not drawn)	93*	0.6	1	38	-14	0.1
CC1=C(C(=O)NC2CCC(C)CC2)C2(CCC(C)CC2)OC1=O (stereo not drawn)	30	0.7	-2	35	1	0.7
O=C(Nc1ccc2c(c1)CCC2)C1COc2ccccc2O1 (stereo not drawn)	95*	1	0	-1	9	0
COC(=O)C(OC(=O)c1ccc(OC)cc1)C(=O)OC	x	x	-2	x	-10	x
SMILES	CYP2C19 inhib	CYP2C9 act	MRP1 act	CYP2C9 inhib	MRP resist rev	CYP2C19 act
O=C(CC(C(=O)O)c1ccccc1)Nc1cccc2ccccc12 (stereo not drawn)	x	x	-1	x	x	x
CN1CCN(c2ccccc2NC(=O)c2cc(Br)ccc2Cl)CC1	15	0.9	-3	10	2	0.9
C=CCn1c(SCC(=O)c2ccc(OC)cc2)nnc1C(C)NC(=O)c1cccs1 (stereo not drawn)	-2	1	-2	5	-5	1
Cc1cccc(NC(=S)c2nc3ccccc3s2)c1	21	0.7	-2	32	x	0.8
Cc1sc2nc(CN(C(=O)NC3CCCCC3)C3CCCC3)[nH]c(=O)c2c1C	x	x	-3	x	-14	x
CCOc1ccc(C(=O)Nc2cccc(-c3cc4ccccc4oc3=O)c2)cc1[N+](=O)[O-]	82*	0.3	-3	65*	x	0.2
CCc1ccc(N2CSC3=C(C#N)C(c4cccs4)CC(=O)N3C2)cc1 (stereo not drawn)	7	0.7	-2	30	x	0.9
N#Cc1nc(COc2ccccc2)oc1N1CCCC1	88*	0.7	5.0*	31	x	0.1
CCOC(=O)c1nc2cc3n(c(C)c-2c1C)C(C)C(CC)=C3C (stereo not drawn)	x	x	x	x	-10	x
COc1ccc(C(C(=O)NC2CCCC2)N(Cc2ccccc2)C(=O)c2nsc(Cl)c2Cl)cc1 (stereo not drawn)	61*	0.4	-2	64*	x	0.4
Cn1c(=O)c2ncn(CC(=O)NCCOCc3ccccc3Cl)c2n(C)c1=O	x	x	-3	x	x	x
Cc1ccc(CNC(=O)C2CC(c3cccc([N+](=O)[O-])c3)=NO2)cc1 (stereo not drawn)	75*	1	-2	4	x	0.2
COc1ccc(-c2noc(-c3ccco3)n2)cc1OC	4	0.9	0	7	5	1
O=C(C1CCCO1)N1CCC(O)(c2ccccc2)CC1 (stereo not drawn)	19	1	0	-1	1	0.8
CO/N=C(/CS(=O)Cc1ccccc1Cl)c1ccc(Cl)cc1Cl (stereo not drawn)	83*	1	-3	1	x	0.2
Cc1ccc(Nc2c3c(nc4ncnn24)CC(C)CC3)cc1 (stereo not drawn)	22	0.8	-4	23	-24	0.8
CSCCC1NC2(C(=O)Nc3c2ccc(Cl)c3C)[C@@H]2C(=O)N(C3CCCC3)C(=O)[C@H]12 (stereo partly drawn)	91*	0.1	-5	91*	-9	0.1
CCS(=O)(=O)n1nc(-c2ccccc2)nc1NCc1ccco1	x	x	-2	x	15	x
Cc1ccc(CSCC(=O)N/N=C/c2sccc2C)cc1	83*	0.6	0	40	x	0.2
COc1cc2c(C#N)c(N3CCCCC3)nc(N)c2c(N)n1	19	0.8	-2	24	-8	0.8
CCC(CC)C1C(C#N)=C(N)Oc2n[nH]c(-c3ccccc3)c21 (stereo not drawn)	57*	1.2	-2	-22	-43	0.4
CC(C)Oc1cc(O)c2c(=O)c(-c3ccc(O)cc3)coc2c1	-9	0	-5	96*	-15	1.1
COc1ccc(N2CCN(c3oc(-c4ccc(OC)c(OC)c4)nc3C#N)CC2)cc1	48	0.7	0	34	0	0.5
CCOC(=O)c1c(C)nc(C)c(C(=O)OCC)c1-c1ccc(Br)cc1	x	x	-3	x	x	x
Fc1cccc(-c2cc3nc4c(c(N5CCN(c6cnccn6)CC5)n3n2)CCCC4)c1	x	x	x	x	-13	x
SMILES	CYP2C19 inhib	CYP2C9 act	MRP1 act	CYP2C9 inhib	MRP resist rev	CYP2C19 act
COc1ccc(/C=N/N(C(C)=O)c2nc(-c3ccc(C)cc3)cs2)cc1	73*	0.4	2	57*	x	0.3
Cc1ccc(-c2nnn(CC(=O)N(Cc3ccccc3)C(C(=O)NC(C)(C)C)c3ccncc3)n2)o1 (stereo not drawn)	50*	0.6	-1	44	-2	0.5
COC(=O)c1cn(N(C)c2ncc(C(F)(F)F)cc2Cl)c(=O)c2ccccc12	98*	0	-1	100*	-22	0
N#CCCC12CCCCC1=Nc1ccccc12 (stereo not drawn)	5	0.9	-3	8	6	0.9
CC(C)(Oc1ccc(Cl)cc1)C(=O)N(Cc1ccccc1)c1ccccn1	x	x	-2	x	x	x
Cc1noc(NS(=O)(=O)c2ccc(NC(=O)C34CC5CC(C3)CC(n3cnc(Cl)n3)(C5)C4)cc2)c1C	x	x	0	x	x	x
COc1ccc(-c2ccc(-c3noc(-c4cccs4)n3)c(OC)n2)cc1	13	0.4	-2	60*	18	0.9
COCCCNC(=O)Cn1ncc2c(=O)oc3ccccc3c21	3	1.1	-1	-10	x	1

Source: PubChem BioAssay (several laboratories)
